Screens deposited in PubChem BioAssay by National Center for Advancing Translational Sciences (NCATS).
A selection: hits, their analogues and other compounds. The true share with any hit is near 4.7%.
TGFb inhibitor: qHTS for Inhibitors of TGF-b. HepG2 CAGA-GFP TGF-b/SMAD3 reporter, GFP fluorescence, 18 h; TGF-beta stimulated, 500 pg/mL final. Potency, µM (doses to about 46.1 µM), inactives show at the top dose activity, negative = inhibition, actives largely listed as inhibitors. 1.2% of 410,000 active. AID 588855, 2011; also: potency is read from the fitted curve at half-maximal effect; % is scaled to controls: 0 for no effect and ±100 for the full control effect; nearly all actives have a fitted effect of over 65% in size
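Smad-responsive CAGA-GFP expression was quantified in HEPG2 cells exposed to compounds and 500 pg/mL final TGF-beta for 18 h at 37 degrees C; unstimulated wells defined full inhibition.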
DRD3 antagonist: qHTS of D3 Dopamine Receptor Antagonist: qHTS | D3R cells, DiscoveRx beta-arrestin luminescence, antagonist mode; stronger effect = lower value | max response, negative = inhibition, % | 2.5% of 360,000 active | AID 652054, 2013 | D(3) dopamine receptor (Homo sapiens), P35462; in the data active = max response below about -50%; inconclusive = no clear call, values can overlap the other calls; also: % is scaled to controls: 0 for no effect and ±100 for the full control effect
Target sequence (P35462 whole entry, looked up): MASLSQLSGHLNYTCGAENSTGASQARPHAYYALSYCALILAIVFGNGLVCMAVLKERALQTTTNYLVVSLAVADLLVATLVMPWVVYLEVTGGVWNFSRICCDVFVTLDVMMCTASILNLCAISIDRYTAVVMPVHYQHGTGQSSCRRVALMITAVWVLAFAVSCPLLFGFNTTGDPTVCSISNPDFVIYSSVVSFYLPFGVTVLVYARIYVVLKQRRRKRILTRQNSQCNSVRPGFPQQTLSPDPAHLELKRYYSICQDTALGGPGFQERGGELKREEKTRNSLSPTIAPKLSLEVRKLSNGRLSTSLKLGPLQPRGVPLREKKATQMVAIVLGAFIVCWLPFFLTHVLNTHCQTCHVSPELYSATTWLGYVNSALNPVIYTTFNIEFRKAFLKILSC
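Cells expressing the human receptor were seeded at 1500 cells/well, incubated overnight at 37 degrees C in 5% CO2, then exposed to library compounds with dopamine controls for 90 minutes at 37 degrees C before luminescent detection.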
ATXN2 expr inh: Primary qHTS for Inhibitors of ATXN expression. HEK-293 ATXN2-luciferase reporter, luminescence, 24 h. 0.72% of 360,000 active. Potency, µM (series often up to 57 µM), for inactives: at the top dose activity change, negative = inhibition, actives largely listed as inhibitors; also: potency is read from the fitted curve at half-maximal effect; % is scaled to controls: 0 for no effect and ±100 for the full control effect; nearly all actives have a fitted effect of over 55% in size
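ATXN2-luciferase reporter cells (luciferase flanked by upstream and downstream ATXN2 gene portions) were treated 24 h at 37 °C with compounds at up to 57 uM. SteadyGlo luminescence gave expression; GF-AFC fluorescence gave viability.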
S2 tox: Viability Counterscreen for Primary qHTS for Inhibitors of ATXN expression; S2 cells (HEK-293 line with an ATXN2-luciferase reporter) viability, CellTiter-Fluor protease fluorescence, 24 h; Potency, µM (series often up to 56.7 µM), hits mostly cytotoxic; 0.49% of 400,000 active; AID 651635, 2014; also: potency is read from the fitted curve at half-maximal effect; nearly all actives have a fitted effect of over 40% in size
D3 ag: qHTS of D3 Dopamine Receptor Agonist: qHTS; 0.58% of 410,000 active; D3R DiscoveRx beta-arrestin cells, luminescence, 90 min; max activation, %; D(3) dopamine receptor (Homo sapiens), P35462; in the data active = max activation above about 30%; also: 0% is about no effect
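Agonist mode: compounds and dopamine controls were applied to plated cells for 90 min at 37 degrees C after an overnight attachment at 1500 cells/well. Luminescent read-out followed 30 - 60 minutes at room temperature with DiscoveRx detection reagent.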
HepG2 tox: qHTS for Inhibitors of TGF-b: Cytotox Counterscreen; 0.76% of 410,000 active; AID 588856, 2011; HepG2 CAGA-GFP viability, ATP luminescence, 18 h; Potency, µM (highest dose often 46.1 µM), for inactives: at the highest dose activity change, negative = cytotoxicity, most hits filed as cytotoxic; also: potency is read from the fitted curve at half-maximal effect
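HepG2 CAGA-GFP cells (1000/well, DMEM with 1% FBS) received compound, then TGF-beta at 500 pg/mL final, and were incubated 18 hours at 37 degrees C. Viability was read by CellTiter-Glo luminescence. Media-only wells were set as complete cell-killing and DMSO as no toxicity.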
* hit, by the source's call; i = inactive; ? = inconclusive; . = not tested or not shown; [ ] = dose if it differs, or a comment. Unless noted, calls follow the shape of the dose curve; as a rule, active = well fitted curve in the direction sought with a large enough effect; inconclusive = small, poorly fitted or top-dose-only effect, or another doubt; inactive = no such curve, though single readings can be large; an effect the other way counts as inactive or inconclusive.

SMILES	TGFb inhibitor	DRD3 antagonist	ATXN2 expr inh	S2 tox	D3 ag	HepG2 tox
COc1ccc(CCC(C)NCCc2ccc(Cl)cc2Cl)cc1 (centres undefined)	?	0	.	.	-3	16µM*
Cc1c(C#N)c(NC(=O)CCl)n(Cc2ccc(F)cc2)c1C	18µM*	0	?	21µM*	-2	11µM*
COCCNc1nc2cc(-c3cccc(C(F)(F)F)c3)sc2c(=O)n1C	-4%	2	8%	i	-6	-4%
CCCCN(CC)CCCNC(=O)c1cc2c(-c3ccc(OC)c(OC)c3)nn(C)c2s1	9%	-98*	?	?	-22	-21%
Cc1ccc(C2(O)CCN(CCCC(=O)c3ccc(F)cc3)CC2)cc1	.	.	.	i	-27	.
NC(=O)CC(NC(=O)Cc1cccc2ccccc12)c1ccc(N2CCN(c3ccccc3)CC2)c([N+](=O)[O-])c1 (centres undefined)	2%	8	2%	i	4	-21%
Cc1ncc2c(c1CNC(=O)c1ccc3c(c1)OCO3)CCN(C(=O)c1ccoc1)C2	.	.	.	i	.	.
CC1(C(=O)NS(=O)(=O)c2cccc(Cl)c2)CCN1C(=O)Cc1ccc(Cl)cc1Cl (centres undefined)	12%	-83*	-6%	i	-26	-4%
Oc1ccc(Br)cc1CNc1cnc2ccccc2c1	?	-2	.	i	1	13µM*
CC(C)(C(=O)NCC(F)(F)C(F)(F)F)C(=O)N[C@@H]1C(=O)Nc2ccccc2-c2ccccc21	.	.	-12%	.	.	.
CC(C)Cc1nc2cc(NS(=O)(=O)N(C)C)cc(C(=O)N3CCc4ccccc4C3)c2n1C	.	.	.	i	.	.
O=C1C=CC(=O)N1c1cccc(-c2ccccc2)c1	11µM*	?	8%	?	-26	-14%
Cc1cc(C)c(C)c(OCCCCN(C)Cc2ccccc2)c1	-14%	-71*	.	?	-2	-38%
COP(=O)(OC)OC(c1ccc(Cl)cc1)P(=O)(OC)OC (centres undefined)	.	.	13%	i	84*	.
Cc1cccc(CN2CCN(C3CN(C4CCCCC4)S(=O)(=O)C3)CC2)c1 (centres undefined)	?	-57*	-35%	i	-14	0%
COc1ccc(C2C(C(=O)c3ccc(C)o3)=C(O)C(=O)N2c2cc(C)on2)cc1OC (centres undefined)	13%	19	2%	i	-6	15%
COc1ccccc1N1CCN(Cc2ccc(C(=O)O)cc2)CC1	1%	-21	21%	i	-16	1%
CC1CCc2c(sc(NC(=O)CSc3ncn[nH]3)c2C#N)C1 (centres undefined)	-4%	19	0.34µM*	i	2	-36%
CC(CN1CCN(C)CC1)OC(=O)c1ccccc1Cl (centres undefined)	-7%	-52*	-9%	i	-2	-9%
COc1ccc(C2NN=C(c3c[nH]c4ccccc34)C2O)cc1 (centres undefined)	?	-20	.	i	0	-25%
COc1ccc(CNc2oc(COc3ccc(Cl)cc3)nc2C#N)cc1	?	2	-6%	i	2	-29%
CC1CCN(S(=O)(=O)c2ccc3nc(Nc4cccc(F)c4)ccc3c2)CC1	?	.	?	.	3	-55%
O=C1CCC[C@H]2c3[nH]c4ccccc4c3CCN12	-8%	-51*	4%	i	-22	-35%
COc1ccc(CONS(=O)(=O)c2ccc(NC(C)=O)cc2)cc1Cl	-15%	-106*	-6%	i	10	41%
O=C(C[n+]1ccccc1Cl)c1ccccc1	-9%	.	.	.	.	-1%
Cc1ccc2c(c1)N(CCC(=O)NCc1ccccn1)C(=O)CO2	-9%	-64*	1%	i	-5	-1%
CC(C)C[C@H](NC(=O)CNC(=O)c1cc(Cl)ccc1Cl)B(O)O	.	.	0.31µM*	.	.	.
OC1CN=C2CCCc3c2n(c2ccc(Cl)cc32)C1 (centres undefined)	-4%	-77*	-12%	i	-15	-47%
